# In ChEMBL document CHEMBL4513146, “CO-ADD screening of Karazin Kharkiv National University (Ukraine) compounds”:
# Results with a measured potency or affinity are listed apart.
# Tested on: Klebsiella pneumoniae
# Settings: Concentration 32 ug.mL-1;; ASSAY_TEST Inhibition of Bacterial Growth; detection method Absorption (OD600); MEDIA CAMHB; plate type 384well; NBS; CORNING #3640; time 18 hr
row,SMILES,Inhibition
1,O=C(Cn1nc2c(N3CCOCC3)nccn2c1=O)N1CCN(c2ccccc2F)CC1,8.66%
2,Cc1ccccc1Cn1nc2ccc(-c3ccccc3)nn2c1=O,7.15%
3,COc1cccc(Oc2nccn3c(=O)n(CC(=O)NCc4ccc(SC)cc4)nc23)c1,15.38%
4,CCc1ccc(N(Cc2ccccc2C)S(=O)(=O)c2cccn3c(CC)nnc23)cc1,6.17%
5,CC(C)(C)NC(=O)Cn1nc2n(Cc3cccs3)c(=O)c3sccc3n2c1=O,3.31%
6,Cc1ccc(C)c(NC(=O)Cn2nc3c4cc(-c5ccc(C)c(C)c5)nn4ccn3c2=O)c1,5.73%
7,CCc1nnc2c(S(=O)(=O)N(Cc3cccc(C)c3)c3ccc(C(C)C)cc3)cccn12,14.47%
8,COc1ccc(-c2cc3c4nnc(SCC(=O)Nc5cccc(Cl)c5C)n4ccn3n2)cc1,-3.16%
9,Cc1cc2nn(CC(=O)N3CCCc4ccccc43)c(=O)n2c(Nc2ccc(F)cc2)n1,10.84%
10,CCOc1ccc(-n2ccn3c(SC(C)C(=O)Nc4ccc(OC)cc4)nnc3c2=O)cc1 (centres undefined),5.17%
11,COc1ccc(-c2cc3c4nn(CC(=O)Nc5ccccc5OC)c(=O)n4ccn3n2)cc1,7.14%
12,Cc1ccc(C)c(CSc2nnc3c(=O)n(-c4ccc(F)c(F)c4)ccn23)c1,-0.25%
13,CCCCN(CC)c1ccc2nnc(CCc3nc(-c4ccc5c(c4)OCO5)no3)n2n1,3.82%
14,CN(C(=O)Cn1nc2n(Cc3ccco3)c(=O)c3sccc3n2c1=O)c1ccccc1,-0.68%
